Test results as given in PubChem BioAssay (NCATS).
Inconclusive results are not listed. Values without a mark were called inactive. The call rests on the fitted dose curve; in most records, active means well fitted cell-killing curve with a large enough effect; inconclusive means small, poorly fitted or top-dose-only effect, or effect the other way; inactive means flat fitted curve, though single readings scatter.

Test system: OV90
Test: Primary qHTS to identify gynecologic anti-cancer compounds using libraries of approved drugs and bioactive compounds (AID 1345084); further: nearly all actives have a fitted effect of over 55% in size
Details: Gynecologic cancer cell panel viability, ATPlite luminescence, 48 h; series mostly up to 57.5 µM; activity change, negative = cytotoxicity: at the top concentration
Method in brief: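 ATP-based viability (ATPlite), 1,000 cells/well, 16 h pre-incubation, 48 h compound at 37 C, 5% CO2, 15 min RT before read.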
On the % scale 0 is the no-effect control and ±100 the full control effect.

Going from CC(C)=CCC/C(C)=C/CO[C@@H]1O[C@H](CO[C@@H]2OC[C@](O)(CO)[C@H]2O)[C@@H](O)[C@H](O)[C@H]1O to CC1(C)[C@@H]2CC=C(CO[C@@H]3O[C@H](CO[C@@H]4OC[C@H](O)[C@H](O)[C@H]4O)[C@@H](O)[C@H](O)[C@H]3O)[C@H]1C2, the “activity change, negative = cytotoxicity” value rises from -0.989% [at 25.3 µM] to 9.02% [at 25.3 µM].

First: C[C@]1(OC(=O)/C=C/c2ccc(O)cc2)C[C@@H](O)[C@]2(O)C=CO[C@@H](O[C@@H]3O[C@H](CO)[C@@H](O)[C@H](O)[C@H]3O)C12 (stereo partly drawn)
Second: CC(=O)c1ccc(O[C@@H]2O[C@H](CO[C@@H]3OC[C@@H](O)[C@H](O)[C@H]3O)[C@@H](O)[C@H](O)[C@H]2O)cc1
The “activity change, negative = cytotoxicity” value of the first is lower: -1.79% [at 25.3 µM] for the first, 6.35% [at 25.3 µM] for the second.

Compared with CC[C@H]1OC(=O)[C@H](C)C(=O)[C@H](C)[C@@H](OC2O[C@H](C)C[C@H](N(C)C)[C@H]2O)[C@@H](C)C[C@@H](C)C(=O)/C=C/[C@]1(C)O (stereo partly drawn), COCC1OC(OC(C)(C)C2CCC3(C)C=C(C4CCC5C4(C)CC(O)C4OC(C(C)(C)O)CCC45C)CCC3O2)C(NC(C)=O)C(O)C1O (stereo not drawn) is higher in “activity change, negative = cytotoxicity” value: -0.973% [at 25.3 µM] for the first, 7.84% [at 25.3 µM] for the second.

Going from COc1cc(O)cc(C)c1C(=O)O[C@H]1[C@@H](O)[C@@H](n2ccc(=O)[nH]c2=O)O[C@@H]1CO to COc1cc(CC2COC(c3ccc(OC4OC(CO)C(O)C(O)C4O)c(OC)c3)C2CO)ccc1O (stereo not drawn), the “activity change, negative = cytotoxicity” value rises from -2.19% [at 25.3 µM] to -0.702% [at 25.3 µM].

Compared with NCCCCN(Cc1nc2ccccc2[nH]1)[C@H]1CCCc2cccnc21, CCC(C)/C=C(C)/C=C/C1=CC2=C(Cl)C(=O)C(C)(O)C(=O)C2(O)C(OC)O1 (stereo not drawn) is higher in “activity change, negative = cytotoxicity” value: -25.7% [at 25.3 µM] for the first, -1.91% [at 25.3 µM] for the second.

Going from CCC1OC(=O)C(C)CC(C)C(=O)/C(C)=C/C(C)C(=O)/C=C/C1(C)O (stereo not drawn) to CC1CC(=O)C2C(O)(C1)CC(O)C13OC1c1c(O)cccc1C(=O)C23O (stereo not drawn), the “activity change, negative = cytotoxicity” value rises from -1.44% [at 38.5 µM] to -0.298% [at 38.5 µM].

Going from CC1=CCC[C@@H]2[C@@](C)(CCc3ccoc3)[C@H](C(=O)O)CC[C@@]12C to CC1=CCC[C@@H]2[C@](CCc3ccoc3)(C(=O)O)[C@H](C)CC[C@@]12C, the “activity change, negative = cytotoxicity” value falls from 8.9% [at 38.5 µM] to -2.88% [at 38.5 µM].

Compared with C=C1C[C@H](O)[C@@H](O)[C@@]2(C)C1[C@@H](O)[C@H]1OC(=O)C3[C@@H](C)[C@@H](O)[C@H](O)C2[C@]31C (stereo partly drawn), CC(=O)/C=C/[C@H]1[C@](C)(O)[C@@H](O)[C@H](O)C2C(C)(C)CCC[C@@]21C (stereo partly drawn) is lower in “activity change, negative = cytotoxicity” value: 2.96% [at 38.5 µM] for the first, -4.85% [at 38.5 µM] for the second.

For CC(=O)OC/C(=C/C(=O)O)CC[C@@H]1C(C)=CC(=O)[C@@H]2C(C)(C)CCC[C@@]12C, the “activity change, negative = cytotoxicity” value was -3.45% [at 38.5 µM].

Going from CC(C)CC(=O)O[C@@H]1O[C@H](CO)[C@@H](O[C@H]2O[C@H](C)[C@@H](N[C@H]3C=C(CO)[C@@H](O[C@H]4O[C@H](CO)[C@@H](O[C@H]5O[C@H](CO)[C@@H](O[C@H]6O[C@H](CO)[C@@H](O)[C@H](O)[C@H]6O)[C@H](O)[C@H]5O)[C@H](O)[C@H]4O)[C@H](O)[C@H]3O)[C@H](O)[C@H]2O)[C@H](O)[C@H]1O to C[C@@H]1O[C@@H](O[C@@H]2[C@@H](O)[C@H](O[C@H]3[C@H](O[C@H]4CC[C@@]5(C)C(CC[C@]6(C)C5CC=C5[C@@H]7CC(C)(C)CC[C@]7(C(=O)O[C@@H]7O[C@H](CO)[C@@H](O)[C@H](O)[C@H]7O)CC[C@]56C)C4(C)C)O[C@H](C(=O)O)[C@@H](O)[C@@H]3O)OC[C@H]2O)[C@H](O)[C@H](O)[C@H]1O (stereo partly drawn), the activity change, negative = cytotoxicity falls from 4.33% [at 11.6 µM] to 0.961% [at 11.6 µM].

Compound CC(/C=C/C=C(\C)C(=O)O[C@@H]1O[C@H](CO[C@@H]2O[C@H](CO)[C@@H](O)[C@H](O)[C@H]2O)[C@@H](O)[C@H](O)[C@H]1O)=C\C=C\C=C(C)\C=C\C=C(/C)C(=O)O[C@@H]1C[C@](O)(C(=O)O)C[C@@H](O)[C@H]1OC(=O)/C=C/c1ccc(O)c(O)c1 has an activity change, negative = cytotoxicity of 8.2% [at 11.6 µM].

Compared with CCN(CCN(C)C)C(=O)CNCc1cc(C(N)=O)ccn1, COc1ccc(/C=C/C(N)=O)cc1OC is lower in “activity change, negative = cytotoxicity” value: -0.0083% for the first, -4.54% for the second.

Going from O=C(NCC(=O)N1CCCC1)Nc1ccc2ccccc2c1 to Cc1cccc(NC(=O)CN2CCC(c3ccccn3)CC2)c1, the “activity change, negative = cytotoxicity” value rises from 3.79% to 5.78%.

Compared with O=C(O)C[C@H]1CCC(=O)[C@@H]1C/C=C\CCO, C=C(C)C(O)COc1ccc(CC(=O)O)cc1 (stereo not drawn) is lower in “activity change, negative = cytotoxicity” value: 3.99% for the first, -0.661% for the second.

Compared with N#Cc1cccc(-c2c[nH]c3ncnc(N4CCOCC4)c23)c1, On1ncc(C2CCNCC2)c1-c1cccc(-c2ccccc2)c1 is higher in “activity change, negative = cytotoxicity” value: 3.09% for the first, 11% for the second.
